# Assay outcomes: PubChem, Broad Institute
# This is a sample that favours compounds with a hit; in the whole collection about 3.1% have one here.
# HIV Env fusion = inhibitors of HIV Env-mediated cell fusion | inhibition, % at 12.3 µM | actives 1.1% (n = 360,000) | HeLa-JRFL Env/CEM21 cell fusion, luciferase | AID 651610;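 active = mean replicate inhibition score of at least 50 and every replicate individually at or above 50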;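 also: 0% = plate neutral controls and 100% = maraviroc near 300 nM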
# PAX8 inh HTS = PAX8 transcriptional activity inhibition; RMG-I TPO-luciferase reporter, SteadyGlo, 24 h; actives 1.2% (n = 360,000); AID 652154; inhibition, % at 12.6 µM;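 active = mean replicate inhibition at least 60% with every replicate also reaching 60%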;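 also: luciferase light reporting Pax8 driven TPO promoter activity; plate controls were median of neutral control wells for no effect and mitoxantrone controls for full effect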
# INS-1E GSIS act = primary screen for activators of insulin secretion dependent on glucose, INS-1E cells, GLuc reporter luminescence. activation, % at 16.6 µM. INS-1E GLuc reporter insulin secretion, 2-3 h. AID 743287. actives 0.61% (n = 370,000);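 active = lowest replicate activation of at least 40%, so every replicate reaches that level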;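 also: 0% = median of neutral control wells and 100% = median of IBMX positive control wells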
# EWS-Fli inh = blocks EWS/Fli oncoprotein-driven transcription | A673 NR0B1-luciferase reporter, viability-normalised | AID 651661 | inhibition, % at 12.6 µM | actives 0.67% (n = 350,000);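 active = mean inhibition of at least 50% after viability correction, with every replicate also passing that limit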;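 also: firefly luciferase signal divided by Alamar Blue viability fluorescence both relative to DMSO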
# miR122 inh = miR-122 inhibition in Huh7 cells; activation (reporter increase), % at 12.5 µM; Huh7 miR-122 Renilla luciferase sensor, 48 h; neutral wells = 0, positive control = 100; actives 0.3% (n = 340,000); AID 602342;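 active = mean replicate activation score at least 90 and every replicate individually at or above 90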;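 also: higher luciferase means less miR-122 activity so hits act as miR-122 inhibitors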
# Statin myotox sup = suppressors of simvastatin-induced myotoxicity in C2C12 myotubes | ATP luminescence, 48 h; scaled: DMSO 0, geranylgeraniol control 100 | rescue of ATP level, % at 7.49 µM | actives 0.78% (n = 330,000) | AID 602340;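 active = mean ATP rescue above about 67%, or every replicate alone reaching that limit, limit read from the data, passing the limit was not always enough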;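 also: myotubes were challenged with 10 µM simvastatin during compound exposure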
# Starred values were filed as active, the others as inactive; u = inconclusive; x = not tested or not shown; [ ] = remark or other dose.
SMILES,HIV Env fusion,PAX8 inh HTS,INS-1E GSIS act,EWS-Fli inh,miR122 inh,Statin myotox sup
C[C@@H]1CN([C@H](C)CO)C(=O)Cc2cc(NS(=O)(=O)c3ccc(F)cc3)ccc2O[C@@H]1CN(C)Cc1ccc(C(=O)O)cc1,-5[16.7 µM],x,4,4,7[16.7 µM],-1
O=C(C[C@@H]1CC[C@H]2NC[C@H](O)COC[C@@H]2O1)NCCN1CCCC1,x,-3,17,x,x,x
CO[C@H]1CN(C)C(=O)c2cc(NS(=O)(=O)Cc3ccccc3)ccc2OC[C@@H](C)NC[C@@H]1C,-13[16.7 µM],-4,8,4,x,7
C[C@H](CO)N1C[C@H](C)[C@@H](CN(C)Cc2ccc(-c3ccccc3)cc2)Oc2ccc(NC(=O)CCCCCC(=O)Nc3ccccc3N)cc2CC1=O,25[16.7 µM],1,27,-11,-2[16.7 µM],88*
OCCCn1c(C2CCCN2c2nc(-c3ccc(F)cc3)cs2)nc2cc(C(F)(F)F)ccc21 (configuration not stated),16,23,-11,8,8,6
C[C@@H]1CCCCO[C@@H](CN(C)C(=O)Nc2ccc(F)cc2)[C@H](C)CN([C@H](C)CO)C(=O)c2cc(NC(=O)CCCN(C)C)ccc2O1,x,-1,-1,x,x,x
COc1ccc(NC(=O)N2C[C@H]3[C@@H](c4ccccc42)[C@@H](CO)N3C(=O)C2CCCCC2)cc1,x,-6,-4,-5,33[16.7 µM],-4
C[C@@H](NC(=O)C[C@H]1C[C@@H]2c3cc(NS(=O)(=O)c4ccc(F)cc4)ccc3O[C@@H]2[C@H](CO)O1)c1ccccc1,86*[16.7 µM],21,-12,7,-4[16.7 µM],0
CO[C@H]1CN(C)C(=O)c2ccc(NC(=O)C3CC3)cc2OC[C@@H](C)N(CC2CCOCC2)C[C@H]1C,-7[16.7 µM],x,15,0,-10[16.7 µM],0
CC(C)NC(=O)Nc1ccc2c(c1)C(=O)N([C@H](C)CO)C[C@@H](C)[C@H](CN(C)C(=O)Nc1ccc(F)cc1)O2,-12[16.7 µM],-29,16,-2,-2[16.7 µM],-3
CCCCCCCOC(=O)c1nc(Cl)c(Cl)c(N)c1Cl,x,-19,416*,-9,-2,-4
CC(=O)N1[C@@H]2Cn3c(cccc3=O)[C@H]1[C@@H](C(=O)NCc1ccc(F)cc1)[C@@H]2CO,x,0,12,-1,2[16.7 µM],8
C[C@@H]1CCc2cnnn2COC[C@@H](Cc2ccccc2)NC1=O,-21[16.7 µM],-16,14,1,x,x
CC1(C)CC(=O)c2cnc(NC(=O)CCc3ccccc3)nc2C1,5,3,x,x,-3,93*
CCN(CC)c1nc(N)c([N+](=O)[O-])c(NCCO)n1,12,53,85*,1,x,x
CCN(CC)C1Oc2cc3c(cc2C(c2cc(OC)c(OC)c(OC)c2)C1C)OCO3 (configuration not stated),-6,u,x,64*,47,-28
Cc1ccc(-c2ccc3c(c2)O[C@H](CN(C)C)[C@H](C)CN([C@H](C)CO)S3(=O)=O)cc1,11[16.7 µM],5,5,-7,-2[16.7 µM],1
Cc1ccc(-c2ccc3c(c2)O[C@H](CN(C)C(=O)C2CC2)[C@H](C)CN([C@@H](C)CO)S3(=O)=O)cc1,-1[16.7 µM],x,-14,7,-3[16.7 µM],-2
C[C@H](CO)N1C[C@H](C)[C@@H](CN(C)Cc2ccc(C(F)(F)F)cc2)OCCCC[C@H](C)Oc2ccc(NC(=O)Nc3ccc4c(c3)OCO4)cc2C1=O,71*[16.7 µM],60,-12,18,-7[16.7 µM],x
COc1ccc(S(=O)(=O)Nc2ccc3c(c2)C(=O)N([C@H](C)CO)C[C@H](C)[C@H](CN(C)S(C)(=O)=O)OCCCC[C@H](C)O3)cc1,-7[16.7 µM],-12,-4,-21,-3[16.7 µM],x
O=C(CSc1nc(-c2ccccc2)c(-c2ccccc2)o1)Nc1nncs1,x,x,x,x,1,102*
COc1cc(/C=N/NC(N)=S)ccc1OC(=O)c1ccc(C)cc1,8,81*,6,x,x,x
Nc1nc(F)nc2c1ncn2[C@@H]1O[C@H](CO)[C@@H](O)[C@H]1O,73*,108*,x,45,-27,-146
Cc1noc(C)c1NC(=O)N(C)C[C@H]1Oc2c(NS(=O)(=O)c3ccccc3)cccc2C(=O)N([C@H](C)CO)C[C@@H]1C,x,-9,8,-13,x,x
COc1ccc(/C=C/c2cccc[n+]2C)c(O)c1,8,19,2,-11,-11,-84
SMILES,HIV Env fusion,PAX8 inh HTS,INS-1E GSIS act,EWS-Fli inh,miR122 inh,Statin myotox sup
Cc1ccccc1OCC(O)CNC1CCC(NCC(O)COc2ccccc2C)CC1 (configuration not stated),-47,114*,74,69*,-31,-258
CNc1nc(-c2ccccc2)[n+](-c2ccc(C)cc2)s1,x,x,176*,x,x,x
Cc1ccc(NN2C(=O)C=C(c3ccccc3)C2=O)cc1,-52,24,-5,63*,5,x
O=C(NNC(=O)C12CC3CC(CC(C3)C1)C2)c1cccc([N+](=O)[O-])c1,27,15,-12,-3,-4,1
Nc1ncnc2c(C3OC(CO)C(O)C3O)scc12 (configuration not stated),109*,114*,-18,37,3,x
Cc1cc(=O)[nH]c(SCC(=O)NC2CCCCC2)n1,12,-5,2,-1,-4,28
CCCC(=O)Nc1ccc2c(c1)OC[C@@H](C)N(C(=O)C1CCCC1)C[C@H](C)[C@@H](OC)CN(C)C2=O,-13[16.7 µM],x,0,8,-18[16.7 µM],-3
CCN1CCN(C(=O)c2cc3cc4cc(OC)ccc4nc3s2)CC1,x,x,x,x,-2,73*
C[C@@H]1CN([C@@H](C)CO)C(=O)c2cc(-c3cccnc3)cnc2O[C@@H]1CN(C)C(=O)Nc1ccc(C(F)(F)F)cc1,-7[16.7 µM],x,-15,-1,-5[16.7 µM],6
C[C@H](CO)N1C[C@H](C)[C@@H](CN(C)S(=O)(=O)c2ccc(F)cc2)Oc2cc(C#Cc3ccncc3)ccc2S1(=O)=O,-7[16.7 µM],x,-36,-6,-2[16.7 µM],-19
Cc1nn(C2CCS(=O)(=O)C2)c(Cl)c1/C=C/C(=O)OCC(=O)c1cc(C)n(-c2ccc(F)cc2)c1C (configuration not stated),55*,34,-3,12,-16,-2
CCC(=O)Nc1ccc2c(c1)OC[C@H](C)N(Cc1cccc(F)c1)C[C@@H](C)[C@H](OC)CN(C)C2=O,-14[16.7 µM],2,-28,1,0[16.7 µM],10
CC1C=NC(S(=O)(=O)N2CC[C@@H]3[C@@H](CO)N(C)c4ccc(-c5cccc(F)c5)cc4[C@@H]32)=N1 (some centres not stated),x,-3,-10,15,15[16.7 µM],-1
C[C@@H]1CN([C@H](C)CO)C(=O)c2cc(-c3cccnc3)cnc2O[C@H]1CN(C)Cc1ccc(-c2ccccc2)cc1,16[16.7 µM],x,-37,57*,x,-12
CC(=O)N(C)C[C@@H]1Oc2ncc(C#CCc3ccccc3)cc2C(=O)N([C@@H](C)CO)C[C@H]1C,-2[16.7 µM],x,-3,3,6[16.7 µM],-8
COc1ccc(NC(=O)N(C)C[C@@H]2OCCCC[C@H](C)Oc3ccc(NC(=O)CCC(F)(F)F)cc3C(=O)N([C@@H](C)CO)C[C@@H]2C)cc1,-14[16.7 µM],8,-4,-2,1[16.7 µM],-15
